Measurements taken from PubChem BioAssay (Tox21).
The source made the active and inactive calls. Calls follow the shape of the full dose curve.

Assay: qHTS assay to identify small molecule agonists of the sonic hedgehog signaling (Shh) pathway (AID 1259368);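 also: NIH/3T3-derived 3T3Gli1-Luc cells carrying a stable Gli1-driven firefly luciferase reporter; nearly all actives have a fitted effect of over 15% in size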
Settings: NIH/3T3 Gli1-Luc reporter, luciferase, 24 h; series mostly up to 92.4 µM; activity change: at the top concentration
Excerpt: National Center for Advancing Translational Sciences [NCATS]
NIH Chemical Genomics Center [NCGC]
U.S. Environmental Protection Agency [EPA]
National Institutes of Environmental Health Sciences [NIEHS]
National Toxicology Program [NTP]
The sonic hedgehog (Shh) pathway is essential for normal embryonic development. Dysregulation of the Shh pathway can cause severe developmental defects in organs. Therefore chemicals that interfere with the pathway are potential developmental toxicants. A cell line designated 3T3Gli1-Luc (DMB/OARSA/CFSAN/FDA, Laurel, MD), a NIH/3T3 derived clone containing stably integrated Gli1-Luc reporter is used to detect chemical interference of the Shh pathway, by changes in the expression of the firefly Luc gene under the control of the Gli1 transcriptional response element. This cell line was used to screen Tox21 libraries for identifying and prioritizing the potential developmental toxicants that interfere Shh pathway.
3T3 Gli1-Luc cells were dispensed at 2,000 per well in 5uL of culture medium into white solid bottom 1536-well plates (Greiner Bio-One, Monroe, NC) using a Multidrop Combi (Thermo Scientific, Waltham, MA) dispenser. The assay plates were incubated at 37 C and 5% CO2 for 4hr, and then 23nL of compounds dissolved in DMSO and positive control were transferred using a Pintool station (Wako, San Diego, CA). The assay plates were incubated at 37C and 5% CO2 for 24hr. For luciferase read, 4uL of Amplite Luciferase reporter gene assay reagent (AAT Bioquest, Inc. Sunnyvale, CA) was added to each well of the assay plates using Flying Reagent Dispenser (FRD, Aurora Discovery, San Diego, CA) and incubated at room temperature for 30min. The luminescence signal was measured using a ViewLux plate reader (Perkin Elmer, Shelton, CT).
% is scaled to controls: 0 for no effect and ±100 for the full control effect.

SMILES	activity change	Potency
O=C1C[C@@H]2OCC=C3CN4CC[C@]56c7ccccc7N1[C@H]5[C@H]2[C@H]3C[C@H]46	-0.432% [at 42.5 µM, active compounds read high] (inactive)	
c1ccc2c(c1)cc1ccc3cccc4ccc2c1c34	7.7% (inactive)	
CCC[CH2][Sn]([CH2]CCC)([O]C(C)=O)[O]C(C)=O	-20.7% (inactive)	
CCN(CC)CCc1c[nH]c2ccccc12	0.578% (inactive)	
CN1CCc2cc(Cl)c(O)cc2[C@H]2c3ccccc3CC[C@@H]21	-1.89% [at 42.5 µM, active compounds read high] (inactive)	
Nc1nc(N)nc(Cl)n1	-0.726% (inactive)	
CCN(CC)Cc1nccn1-c1ccc([N+](=O)[O-])cc1C(=O)c1ccccc1Cl	2.16% [at 42.5 µM, active compounds read high] (inactive)	
O=S1OCC2C(CO1)C1(Cl)C(Cl)=C(Cl)C2(Cl)C1(Cl)Cl (stereo not given)		inactive
O=c1[nH]c2cc(Cl)ccc2n1C1CCNCC1	-0.937% [at 42.5 µM, active compounds read high] (inactive)	
O=[N+]([O-])c1cc(C(F)(F)F)c(Cl)c([N+](=O)[O-])c1Nc1ncc(C(F)(F)F)cc1Cl	-13.6% (inactive)	
C#CC1(O)CCCCC1	0.884% (inactive)	
CCC[CH2][Sn]([CH2]CCC)([CH2]CCC)[O][Sn]([CH2]CCC)([CH2]CCC)[CH2]CCC	-10.2% [at 8.39 µM, active compounds read high] (inactive)	
Cc1ccc(C)c2ccccc12	-0.747% (inactive)	
CNC(=O)O/N=C(\C)C(C)S(C)(=O)=O (stereo not given)	-3.97% [at 872 µM, active compounds read high] (inactive)	
Clc1ccc(C(c2ccc(Cl)cc2)C(Cl)Cl)cc1		inactive
BrCCCBr	0.111% (inactive)	
CNC(=O)/C=C(\C)OP(=O)(OC)OC	0.247% (inactive)	
Nc1cc(Cl)ccc1Cl	-1.77% (inactive)	
[Cl][Hg][c]1ccccc1	-13.1% (inactive)	
COc1ccc2c3c1O[C@H]1[C@H](O)CC[C@H]4[C@@H](C2)N(C)CC[C@@]341	-0.172% (inactive)	

SMILES	activity change	Potency
CSSC	4.13% (inactive)	
CC(C)(C)c1ccc(OP(=O)(Oc2ccccc2)Oc2ccccc2)cc1	-0.28% (inactive)	
N#Cc1ccc(N(CC(N)=O)CC(F)(F)F)cc1C(F)(F)F	-2.22% (inactive)	
CC(Cc1ccc(O)cc1)NCC(O)c1cc(O)cc(O)c1 (stereo not given)	-0.0547% [at 42.5 µM, active compounds read high] (inactive)	
CC(C)C(Br)C(=O)NC(N)=O (stereo not given)	2.33% [at 42.5 µM, active compounds read high] (inactive)	
Oc1ccc(Cl)c(Cl)c1	-6.47% (inactive)	
C[C@@H]1CC2=CC(=O)CC[C@@H]2[C@H]2CC[C@@]3(C)[C@@H](CC[C@]3(C)O)[C@@H]21	1.16% [at 42.5 µM, active compounds read high] (inactive)	
CNC(=O)Oc1cc(C)cc(C(C)C)c1	-0.0851% (inactive)	
c1cc[n+]2c(c1)-c1cccc[n+]1CC2	-8.49% [at 42.5 µM, active compounds read high] (inactive)	
COc1ccc2[nH]cc(CCN(C(C)C)C(C)C)c2c1	2.38% (inactive)	
O=S1(=O)OCC2C(CO1)C1(Cl)C(Cl)=C(Cl)C2(Cl)C1(Cl)Cl (stereo not given)	-6.72% (inactive)	
CCN1CCC2(CC1)COc1cc3c(cc12)N(C(=O)c1ccc(-c2ccc(-c4nnc(C)o4)cc2C)cc1)CC3	-14% (inactive)	
O=S(=O)(NS(=O)(=O)C(F)(F)F)C(F)(F)F	-15.1% (inactive)	
CCO/N=C(\CC)C1=C(O)CC(c2c(C)cc(C)cc2C)CC1=O (stereo not given)	-0.817% (inactive)	
O=C1C2(Cl)C3(Cl)C4(Cl)C(Cl)(Cl)C5(Cl)C3(Cl)C1(Cl)C5(Cl)C24Cl (stereo not given)		inactive
CCC(C)Br (stereo not given)	1.03% (inactive)	
CCC(OC(C)=O)C(CC(C)NC)(c1ccccc1)c1ccccc1 (stereo not given)	-5.45% (inactive)	
c1ccc(N=NNc2ccccc2)cc1	5.81% (inactive)	
C[C@]12Cc3cn[nH]c3C[C@@H]1CC[C@@H]1[C@@H]2CC[C@@]2(C)[C@H]1CC[C@]2(C)O	-1.74% [at 42.5 µM, active compounds read high] (inactive)	
CCCCC(CC)COC(=O)OOC(C)(C)C (stereo not given)	0.165% (inactive)	
